A selection: hits, their analogues and other compounds. The true share with any hit is near 19%.
VP16 counter = counter-screen for ROR gamma inhibitors: Gal4-VP16 reporter | Drosophila S2 Gal4-VP16 UAS-luciferase, luminescence, 20 h | Potency, µM (series often up to 53.6 µM), actives largely listed as inhibitors | 3.5% of 310,000 active;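 further: Gal4-VP16 expression switched on by copper sulfate through the metallothionein promoter; nearly all actives have a fitted effect of over 50% in size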
DT40 TDP1 no CPT = qHTS for Inhibitors of human tyrosyl-DNA phosphodiesterase 1 (TDP1): qHTS in cells in absence of CPT. DT40 Tdp1-/- hTDP1 cells, no CPT, ATP luminescence, 48 h. Potency, µM (titrated, usually from 46.2 µM), actives largely listed as inhibitors. 15% of 420,000 active. AID 686978, 2013; further: nearly all actives have a fitted effect of over 55% in size
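Camptothecin absent (DMSO only). Human TDP1-complemented DT40 knockout cells, 400 cells/well, 37 °C for minimum 48 hr; ATP measured via CellTiter-Glo, 30 min dark incubation, luminescence.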
TDP1 cell CPT = DT40-hTDP1 cell growth loss with CPT; chicken DT40 Tdp1-/-;hTDP1 cells + 20 nM CPT, ATP luminescence, 48 h; Potency, µM (titrated, usually from 46.2 µM), usual class: inhibitors; 12% of 420,000 active; further: nearly all actives have a fitted effect of over 55% in size
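Chicken DT40 Tdp1-/- cells complemented with human TDP1, 400 cells/well, exposed to compounds plus 20 nM camptothecin for at least 48 h at 37 C; viability read as ATP content by CellTiter-Glo luminescence.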
RORgamma inh = inhibitors of mouse ROR gamma transcriptional activity | Potency, µM (series often up to 53.6 µM), most hits filed as inhibitors | Drosophila S2 Gal4-RORgamma UAS-luciferase reporter, 20 h | 5.4% of 310,000 active | P51450 | AID 2551; further: nearly all actives have a fitted effect of over 60% in size
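Drosophila S2 cells stably expressing Gal4-DBD/mouse RORγ fusion under metallothionein promoter plus UAS-luciferase; compound 1 h, then 700 uM CuSO4 induction for 20 h at ambient temperature; inhibition read as reduced luminescence.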
TDP1 block = TDP1 (human) enzyme inhibition | recombinant TDP1, AlphaScreen DNA substrate cleavage | AID 485290 | Potency, µM (top dose mostly 130 µM), usual class: inhibitors | 0.28% of 350,000 active; further: nearly all actives have a fitted effect of over 40% in size
Target sequence (Q9NUW8 whole entry, looked up): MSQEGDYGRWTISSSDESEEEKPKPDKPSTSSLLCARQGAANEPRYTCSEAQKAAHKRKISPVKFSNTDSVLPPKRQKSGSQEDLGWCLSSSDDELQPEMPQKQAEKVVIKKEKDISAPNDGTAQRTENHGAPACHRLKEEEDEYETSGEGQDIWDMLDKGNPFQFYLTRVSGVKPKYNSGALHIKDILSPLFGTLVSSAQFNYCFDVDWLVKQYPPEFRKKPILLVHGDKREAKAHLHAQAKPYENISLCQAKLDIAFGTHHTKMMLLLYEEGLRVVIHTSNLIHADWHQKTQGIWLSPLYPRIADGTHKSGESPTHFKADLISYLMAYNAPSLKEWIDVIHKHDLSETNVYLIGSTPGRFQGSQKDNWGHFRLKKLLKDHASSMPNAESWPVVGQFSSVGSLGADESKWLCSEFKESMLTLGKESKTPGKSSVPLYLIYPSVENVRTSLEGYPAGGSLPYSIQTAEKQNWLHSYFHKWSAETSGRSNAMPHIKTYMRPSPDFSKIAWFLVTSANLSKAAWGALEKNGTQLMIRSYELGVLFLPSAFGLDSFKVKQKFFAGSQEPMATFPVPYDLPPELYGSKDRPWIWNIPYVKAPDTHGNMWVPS
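Steps: enzyme plus compound, 15 min RT; add biotin/phosphotyrosine-FITC oligonucleotide (15 nM final), react 5 min; add donor/acceptor beads (10 ug/ml final), 10 min; read AlphaScreen. Tdp1 at 1 nM final.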
Each line names hits and unclear results; the compound was inactive in the other large screens. The call rests on the fitted dose curve; in most records, active means well fitted curve in the direction sought with a large enough effect; inconclusive means small, poorly fitted or top-dose-only effect, or another doubt; inactive means no such curve, though single readings can be large; an effect the other way counts as inactive or inconclusive.

COc1ccc(C)c2sc(N3CCN(C(=O)c4ccco4)CC3)nc12	DT40 TDP1 no CPT 18µM, TDP1 cell CPT 18µM (no result: VP16 counter, RORgamma inh)
ClC1(Cl)CC1Cn1c(C2CC2)nc2ccccc21 (configuration not stated)	none
Cc1c(Cl)cccc1NC(=S)NCc1ccccc1	DT40 TDP1 no CPT inconclusive (no result: VP16 counter, RORgamma inh, TDP1 block)
O=C(Nc1ccc(Cl)cn1)C1CCCN1S(=O)(=O)c1ccccc1 (configuration not stated)	DT40 TDP1 no CPT 12µM, TDP1 cell CPT 21µM
Cc1ccc(C(=O)OCC(=O)NC2CCCC2)cc1C	none (no result: TDP1 block)
N#C/C(=C(/O)c1ccc([N+](=O)[O-])o1)c1nc2ccccc2[nH]1	DT40 TDP1 no CPT 18.4µM, TDP1 cell CPT 11.6µM
COC(=O)[C@H](CCSC)NC(=O)c1cc2c(cn1)[nH]c1ccccc12	DT40 TDP1 no CPT 7.3µM, TDP1 cell CPT 10µM (no result: TDP1 block)
COc1cccc(COC(=O)C2CC(=O)N(Cc3ccccc3)C2)c1OC (configuration not stated)	none (no result: VP16 counter, RORgamma inh, TDP1 block)
CCOc1ccc2nc(SCc3ccc(F)cc3)sc2c1	DT40 TDP1 no CPT inconclusive, TDP1 cell CPT inconclusive, RORgamma inh inconclusive (no result: TDP1 block)
CCOC(=O)C1(CCCc2ccccc2)CCN(Cc2ccn[nH]2)CC1	DT40 TDP1 no CPT inconclusive, TDP1 cell CPT inconclusive (no result: TDP1 block)
CCN(CC)S(=O)(=O)c1cccc(NC(=O)C(=O)c2c(-c3ccccc3)cc3ccccn23)c1	DT40 TDP1 no CPT 23µM, TDP1 cell CPT inconclusive, RORgamma inh 7.9µM
CCOc1ccc(C(=O)NCCN2CCOCC2)cc1	none
O=c1oc(CCCO)cc2ccc(C#Cc3ccsc3)cc12	DT40 TDP1 no CPT 18µM, TDP1 cell CPT inconclusive (no result: VP16 counter, RORgamma inh)
O=C(CCN1C(=O)c2ccccc2C1=O)Oc1ccc2ccccc2c1	none
Cc1cccc(OCCn2nc(C(=O)O)c3ccccc3c2=O)c1	none
Cc1cccc(C)c1NC(=O)CSCc1cnn(-c2ccccc2)c1-n1cccc1	DT40 TDP1 no CPT 10µM, TDP1 cell CPT 10µM (no result: VP16 counter, RORgamma inh)
COc1ccc(C(c2c(C)[nH]n(C(N)=S)c2=O)C(C#N)C#N)cc1 (configuration not stated)	VP16 counter 4.5µM, DT40 TDP1 no CPT inconclusive, TDP1 cell CPT 23µM, RORgamma inh 4.5µM
Cc1c(CC(=O)NCc2ccccc2)c(=O)oc2c(C)c(O)ccc12	DT40 TDP1 no CPT 13µM, TDP1 cell CPT 13µM (no result: VP16 counter, RORgamma inh)
O=C1CS/C(=N/N=C/c2ccccc2OS(=O)(=O)c2ccccc2)N1	VP16 counter 13µM, DT40 TDP1 no CPT 1µM, TDP1 cell CPT 1µM, RORgamma inh inconclusive
CC(=O)N1CC(=O)N=C1SCC(=O)Nc1nc(C)c(-c2ccccc2)s1	DT40 TDP1 no CPT 3.3µM, TDP1 cell CPT 2.9µM, RORgamma inh inconclusive
COc1ccc(C2Nc3ccccc3C(=O)N2Cc2ccco2)cc1 (configuration not stated)	DT40 TDP1 no CPT 12.6µM, TDP1 cell CPT inconclusive (no result: VP16 counter, RORgamma inh)
COc1ccccc1N1CCN(C(=O)c2cc(S(=O)(=O)N3CCC(C)CC3)cn2C)CC1	DT40 TDP1 no CPT inconclusive, TDP1 cell CPT 20.6µM (no result: VP16 counter, RORgamma inh)
CCCN(Cc1ccccc1)C(=S)Nc1cccc(C(F)(F)F)c1	VP16 counter inconclusive, DT40 TDP1 no CPT inconclusive, TDP1 cell CPT inconclusive
CCOc1ccc(NC(=O)c2c[nH]n3c(=O)cc(C4CCN(C(=O)OC(C)(C)C)CC4)nc23)cc1	none (no result: TDP1 block)
CC1CCCCN1S(=O)(=O)c1ccc(C(=O)Nc2nnc(-c3ccncc3)o2)cc1 (configuration not stated)	DT40 TDP1 no CPT inconclusive, TDP1 cell CPT inconclusive
CN1/C(=C\C(=S)NC(=O)c2cccc(Br)c2)C(C)(C)c2ccccc21	VP16 counter 6.3µM, DT40 TDP1 no CPT 5.2µM, TDP1 cell CPT 9.2µM, RORgamma inh inconclusive
Cc1ccc2c(=O)cc(C(=O)Nc3ccc(S(=O)(=O)N4CCC(C)CC4)cc3)oc2c1C	none (no result: VP16 counter, RORgamma inh)
CC(NC(=O)CCCCCNC(=O)N1CCn2c1nc1ccccc12)c1ccccc1 (configuration not stated)	TDP1 cell CPT 15µM
CCC(C)C(NC(=O)OCc1ccccc1)C(=O)NCC(c1ccccc1)N(C)C (configuration not stated)	DT40 TDP1 no CPT inconclusive
O=C(CCCc1ccccc1)Nc1ccc(Br)cc1F	DT40 TDP1 no CPT inconclusive, TDP1 cell CPT 15µM (no result: TDP1 block)
O=C(NCc1ccco1)C(=O)NCC1OCCN1S(=O)(=O)c1ccc(Cl)cc1 (configuration not stated)	RORgamma inh inconclusive
COc1ccc(Nc2cc3n(c(=O)n2)CCc2cc(OC)c(OC)cc2-3)c(C)c1	DT40 TDP1 no CPT 15µM, TDP1 cell CPT inconclusive (no result: TDP1 block)
CCOC(=O)C1(CCc2ccccc2)CCN(Cc2ccccn2)CC1	VP16 counter 11µM, DT40 TDP1 no CPT inconclusive, RORgamma inh 5µM
CCCN1C(=O)C2(SC(NC(C)=O)=NN2C(C)=O)c2cc(C)cc(C)c21 (configuration not stated)	none
Cc1c(Cl)cccc1NC(=O)CCS(=O)(=O)c1cccc2nsnc12	DT40 TDP1 no CPT inconclusive, TDP1 cell CPT 14.6µM (no result: VP16 counter, RORgamma inh)
O=C1c2ccccc2C(=O)c2c(NCc3cccnc3)cccc21	VP16 counter 3.2µM, DT40 TDP1 no CPT inconclusive, TDP1 cell CPT inconclusive
COc1ccc(CCn2c(S)nc3ccccc3c2=O)cc1	VP16 counter inconclusive, RORgamma inh 3.2µM (no result: TDP1 block)
Cc1cc(NCc2ccccc2)n2ncc(-c3ccccc3)c2n1	DT40 TDP1 no CPT inconclusive (no result: TDP1 block)
CCOC(=O)c1sc(Nc2nc(C)cc(C)n2)nc1C	DT40 TDP1 no CPT 6.5µM, TDP1 cell CPT 7.3µM
O=[N+]([O-])c1ccc2nc(CO)[nH]c2c1	DT40 TDP1 no CPT 0.501µM, TDP1 cell CPT inconclusive (no result: VP16 counter, RORgamma inh, TDP1 block)
Cc1cc(C)cc(NC(=O)CSc2oc(-c3cccs3)nc2S(=O)(=O)c2ccccc2)c1	DT40 TDP1 no CPT 5.8µM, TDP1 cell CPT 21µM (no result: VP16 counter, RORgamma inh)
Cc1ccccc1OCC(O)CNC1CCC(NCC(O)COc2ccccc2C)CC1 (configuration not stated)	VP16 counter inconclusive, DT40 TDP1 no CPT 2.3µM, TDP1 cell CPT 3.7µM, RORgamma inh inconclusive (no result: TDP1 block)
O=C(Nc1nccs1)c1ccccn1	VP16 counter 13µM, TDP1 cell CPT inconclusive, RORgamma inh 2.5µM
O=C(NCc1ccc(Cl)c(Cl)c1)c1cc(C2CCCCN2C(=O)c2cccs2)on1 (configuration not stated)	DT40 TDP1 no CPT 21µM, TDP1 cell CPT 15µM (no result: VP16 counter, RORgamma inh, TDP1 block)
COc1cc(C(=O)N2CCCc3ccccc32)cc(OC)c1OC	DT40 TDP1 no CPT 21µM, TDP1 cell CPT 18µM
C/C(=N\Nc1nccnc1Cl)c1ccc(O)cc1	none (no result: TDP1 block)
COCCNC(=S)Nc1ccc2nc(N3CCOCC3)cc(C)c2c1	RORgamma inh inconclusive (no result: TDP1 block)

Screening data deposited in PubChem by National Center for Advancing Translational Sciences (NCATS).
